Assay results from PubChem BioAssay.

tested on: Human papillomavirus type 1a E7 protein (residues 1-88); assay: HPV1a E7 small-molecule binders, primary screen, biochemical, small-molecule microarray, residues 1-88, 635 nm (AID 1129); conditions: small-molecule microarray binding, fluorescence 635 nm; higher = more signal

Row | Compound | composite z-score
1 | COC(=O)[C@@]1(Cc2ccccc2)[C@H]2c3cc(C(=O)N4CCCC4)n(C)c3C[C@H]2CN1C(=O)c1ccccc1 | 0.762
2 | O=C1O[C@H](c2ccccc2)[C@H](c2ccccc2)N2[C@H]1[C@@H](C(=O)Nc1nc3ccccc3s1)[C@]1(C(=O)Nc3ccccc31)[C@H]2c1ccc(O)cc1 | 1.24
3 | CCN(CC)c1ccc(N2CC=CC34O[C@@H]5C=CCCOC(=O)C5[C@H]3C(=O)N(CCCCCO)[C@@H]4C2=O)cc1 (some centres undefined) | -0.513
4 | COCCOC(=O)N1C(=O)[C@@]2(c3cc(C#CCC(C(=O)OC)C(=O)OC)ccc31)[C@H](c1ccc(O)cc1)N1[C@H](c3ccccc3)[C@H](c3ccccc3)OC(=O)[C@H]1[C@@H]2C(N)=O | 1.23
5 | NC(=O)NCC#Cc1ccc2c(c1)[C@]1(C(=O)N2)[C@H](C(=O)N2CCCCCCC2)[C@H]2C(=O)O[C@H](c3ccccc3)[C@H](c3ccccc3)N2[C@@H]1c1ccc(OCCO)cc1 | 1.14
6 | CC(C)N1CC=CC23O[C@@H]4C=CCOC(=O)[C@@H]4[C@H]2C(=O)N(CCO)[C@@H]3C1=O (some centres undefined) | -0.586
7 | COc1ccc(CCNC(=O)[C@@]2(c3ccc([N+](=O)[O-])cc3)CC(=O)N(CC34CC5CC(CC(C5)C3)C4)[C@@H]2c2ccc(CO)cc2)cc1 | 1.17
8 | COCCOC(=O)N1C(=O)[C@@]2(c3ccccc31)[C@H](C(=O)NC[C@H](O)c1ccccc1)[C@H]1C(=O)O[C@H](c3ccccc3)[C@H](c3ccccc3)N1[C@@H]2c1ccc(OCCO)cc1 | 1.15
9 | COc1ccc(C(O)C2C=CC3C(=O)NC(=O)C3N2Nc2ccccn2)cc1OCc1ccccc1 (centres undefined) | 0.502
10 | COCCOC(=O)N1C(=O)[C@@]2(c3cc(C#CC4=CCCCC4)ccc31)[C@H](C(=O)NC[C@H](O)c1ccccc1)[C@H]1C(=O)O[C@H](c3ccccc3)[C@H](c3ccccc3)N1[C@@H]2c1ccc(O)cc1 | 1.19
11 | COc1ccc([Si](C)(C)[C@@H]2[C@@H](CCn3cc([C@H](O)c4ccccc4)nn3)O[C@]3(C(=O)N(Cc4ccc(N5C(=O)c6cccc7cccc5c67)cc4)c4ccccc43)[C@H]2C)cc1 | -0.412
12 | [N-]=[N+]=NCc1ccccc1C[C@]1(C(=O)O)N=C(c2ccc(OCCCO)cc2)O[C@H]1c1ccccc1CN=[N+]=[N-] | 1.03
13 | CC(C)NC(=O)[C@@H]1c2ccccc2C(=O)N(Cc2ccccc2)[C@H]1c1ccc(CO)cc1 | 0.482
14 | COCCOC(=O)N1C(=O)[C@@]2(c3cc(C#CCNC(N)=O)ccc31)[C@H](c1ccccc1OCCO)N1[C@H](c3ccccc3)[C@H](c3ccccc3)OC(=O)[C@H]1[C@@H]2C(N)=O | 1.15
15 | O=C1C2C=CC(C(O)c3ccc(B(O)O)cc3)N(Nc3ccccc3)C2C(=O)N1c1ccccc1 (centres undefined) | -0.935
16 | COC(=O)[C@@]1(Cc2ccc(F)cc2)[C@H]2c3cc(C(=O)N(C)C)n(CCc4ccccn4)c3C[C@H]2CN1C(=O)c1ccccc1 | 1.25
17 | Cc1ccc(S[C@]2(C(=O)NC3CC3)CC(=O)N(Cc3ccccc3)[C@@H]2c2ccc(CO)cc2)cc1 | -0.663
18 | O=C1C2C=CC(C(O)c3ccc(F)cc3)N(Nc3ccccc3)C2C(=O)N1c1ccccc1 (centres undefined) | 1.22
19 | Cc1cc(C)c(C(O)C2C=CC3C(=O)N(C)C(=O)C3N2Nc2ccccc2)c(C)c1 (centres undefined) | 0.496
20 | [N-]=[N+]=NCc1ccccc1C[C@]1(C(=O)NCCN2CCOCC2)N=C(c2ccc(OCCCO)cc2)O[C@H]1c1ccccc1N=[N+]=[N-] | 1.25
21 | O=C(OCCF)C1=CCC(c2cccc(Cl)c2)O1 (centres undefined) | 0.628
22 | [N-]=[N+]=NCc1ccccc1C[C@]1(C(=O)NCC(O)CO)N=C(c2ccc(OCCCO)cc2)O[C@H]1c1ccccc1N=[N+]=[N-] (some centres undefined) | 1.12
23 | COCC1=C2[C@@H](CCc3ccccc3)OB(O)C[C@@H]2[C@@H]2C(=O)N(Cc3ccccc3)C(=O)[C@@H]2C1 | -0.147
24 | [N-]=[N+]=Nc1ccccc1[C@H]1OC(c2ccc(OCCCO)cc2)=N[C@@]1(CCS(=O)(=O)c1ccccc1)C(=O)O | 0.478

target: Focal adhesion kinase 1 (Homo sapiens) (UniProt Q05397); assay: PTK2 protein binding on printed compound slides – biochemical, small-molecule microarray, 635/667 nm fluorescence, BSA, DTT, primary screen (AID 1130); conditions: 635 nm fluorescence, higher = more signal;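 also: composite of spot emission at 667 nm and signal to noise over triplicate slides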
Sequence (Q05397 whole entry, looked up): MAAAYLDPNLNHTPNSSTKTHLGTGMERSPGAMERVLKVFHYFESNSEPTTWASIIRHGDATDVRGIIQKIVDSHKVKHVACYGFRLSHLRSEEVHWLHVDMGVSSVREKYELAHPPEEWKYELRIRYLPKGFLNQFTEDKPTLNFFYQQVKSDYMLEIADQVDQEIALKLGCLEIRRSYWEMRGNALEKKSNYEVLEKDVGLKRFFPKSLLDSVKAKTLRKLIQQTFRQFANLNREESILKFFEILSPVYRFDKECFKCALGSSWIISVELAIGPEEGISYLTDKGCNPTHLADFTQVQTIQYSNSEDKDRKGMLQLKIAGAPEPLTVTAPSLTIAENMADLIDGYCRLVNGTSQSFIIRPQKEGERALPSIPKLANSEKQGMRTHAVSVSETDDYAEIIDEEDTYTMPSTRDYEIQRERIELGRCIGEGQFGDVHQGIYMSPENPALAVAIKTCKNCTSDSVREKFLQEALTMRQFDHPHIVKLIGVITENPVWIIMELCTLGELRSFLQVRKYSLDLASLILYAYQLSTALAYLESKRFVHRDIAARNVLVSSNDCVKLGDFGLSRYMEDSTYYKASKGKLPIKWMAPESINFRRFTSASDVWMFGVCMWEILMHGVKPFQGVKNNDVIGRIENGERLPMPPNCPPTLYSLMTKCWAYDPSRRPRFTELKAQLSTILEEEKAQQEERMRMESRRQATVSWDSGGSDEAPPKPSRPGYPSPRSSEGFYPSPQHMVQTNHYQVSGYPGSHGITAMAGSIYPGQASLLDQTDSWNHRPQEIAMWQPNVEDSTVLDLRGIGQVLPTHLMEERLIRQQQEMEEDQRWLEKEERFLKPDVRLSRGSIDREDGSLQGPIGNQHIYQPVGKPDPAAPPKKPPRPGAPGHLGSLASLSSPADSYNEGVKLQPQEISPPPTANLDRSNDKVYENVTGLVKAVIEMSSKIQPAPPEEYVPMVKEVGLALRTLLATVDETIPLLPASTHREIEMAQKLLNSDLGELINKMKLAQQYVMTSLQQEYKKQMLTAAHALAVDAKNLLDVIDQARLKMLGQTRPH

Row | Compound | composite z-score
25 | COCC(=C=CC[C@@H](O)c1ccc(CO)o1)CCO | -0.29
26 | CC(C)N1C(=O)c2ccccc2[C@@H](C(=O)NCCCN(C)C)[C@@H]1c1ccc(CO)cc1 | 1.13
27 | C=C[C@@H](COC(C)=O)N(Cc1ccc([N+](=O)[O-])cc1)S(=O)(=O)c1ccc(Br)cc1 | 0.079
28 | CC(C)C(=C=CC[C@@H](O)c1ccccc1OCCO)C[C@@H](O)c1ccccn1 | 1.02
29 | C=CCNC(=O)[C@@H]1[C@H]2C(=O)O[C@H](c3ccccc3)[C@H](c3ccccc3)N2[C@H](c2ccc(O)cc2)[C@@]12C(=O)N(C(=O)OCCOC)c1ccccc12 | 0.419
30 | CC(C)(C)OC(=O)CC[C@@]1(C(=O)NCCN2CCOCC2)N=C(c2ccc(OCCCO)cc2)O[C@@H]1c1ccccc1 | 0.111
31 | N#Cc1ccc(NN2C(C(O)C3CCCCC3)C=CC3C(=O)N(c4ccccc4)C(=O)C32)cc1 (centres undefined) | 0.533
32 | C=CCN1C(=O)[C@]2(O[C@H](CCO)[C@@H]([Si](C)(C)c3ccc(OC)cc3)[C@@H]2C)c2cc(NC(=O)[C@H](C)O)ccc21 | 0.937
33 | O=C1O[C@H](c2ccccc2)[C@H](c2ccccc2)N2[C@H]1[C@@H](C(=O)N1CCN(c3ncccn3)CC1)[C@]1(C(=O)Nc3ccccc31)[C@H]2c1ccc(OCCO)cc1 | 0.429
34 | O=C1OCCC/C=C\[C@H]2OC34C=CCN(Cn5nnc6ccccc65)C(=O)[C@H]3N(CCCCCO)C(=O)[C@@H]4C12 (some centres undefined) | -0.43
35 | COc1cc2c(cc1OC)CN(C(=O)[C@@H]1[C@H]3C(=O)O[C@H](c4ccccc4)[C@H](c4ccccc4)N3[C@H](c3ccccc3OCCO)[C@@]13C(=O)Nc1ccc(C#CCNC(N)=O)cc13)CC2 | 1.33
36 | COC(=O)[C@@]1(Cc2ccccc2)[C@H]2c3cc(C(=O)N4CCCC4)n(C)c3C[C@H]2CN1C(=O)c1ccccc1 | 1.73
37 | O=C1O[C@H](c2ccccc2)[C@H](c2ccccc2)N2[C@H]1[C@@H](C(=O)Nc1nc3ccccc3s1)[C@]1(C(=O)Nc3ccccc31)[C@H]2c1ccc(O)cc1 | 0.19
38 | CCN(CC)c1ccc(N2CC=CC34O[C@@H]5C=CCCOC(=O)C5[C@H]3C(=O)N(CCCCCO)[C@@H]4C2=O)cc1 (some centres undefined) | -0.172
39 | COCCOC(=O)N1C(=O)[C@@]2(c3cc(C#CCC(C(=O)OC)C(=O)OC)ccc31)[C@H](c1ccc(O)cc1)N1[C@H](c3ccccc3)[C@H](c3ccccc3)OC(=O)[C@H]1[C@@H]2C(N)=O | 0.242
40 | NC(=O)NCC#Cc1ccc2c(c1)[C@]1(C(=O)N2)[C@H](C(=O)N2CCCCCCC2)[C@H]2C(=O)O[C@H](c3ccccc3)[C@H](c3ccccc3)N2[C@@H]1c1ccc(OCCO)cc1 | 0.773
41 | CC(C)N1CC=CC23O[C@@H]4C=CCOC(=O)[C@@H]4[C@H]2C(=O)N(CCO)[C@@H]3C1=O (some centres undefined) | -0.346
42 | COc1ccc(CCNC(=O)[C@@]2(c3ccc([N+](=O)[O-])cc3)CC(=O)N(CC34CC5CC(CC(C5)C3)C4)[C@@H]2c2ccc(CO)cc2)cc1 | 0.397

Row | Compound | composite z-score
43 | COCCOC(=O)N1C(=O)[C@@]2(c3ccccc31)[C@H](C(=O)NC[C@H](O)c1ccccc1)[C@H]1C(=O)O[C@H](c3ccccc3)[C@H](c3ccccc3)N1[C@@H]2c1ccc(OCCO)cc1 | 0.367
44 | COc1ccc(C(O)C2C=CC3C(=O)NC(=O)C3N2Nc2ccccn2)cc1OCc1ccccc1 (centres undefined) | -0.0511
45 | COCCOC(=O)N1C(=O)[C@@]2(c3cc(C#CC4=CCCCC4)ccc31)[C@H](C(=O)NC[C@H](O)c1ccccc1)[C@H]1C(=O)O[C@H](c3ccccc3)[C@H](c3ccccc3)N1[C@@H]2c1ccc(O)cc1 | 0.703
46 | COc1ccc([Si](C)(C)[C@@H]2[C@@H](CCn3cc([C@H](O)c4ccccc4)nn3)O[C@]3(C(=O)N(Cc4ccc(N5C(=O)c6cccc7cccc5c67)cc4)c4ccccc43)[C@H]2C)cc1 | -0.465
47 | [N-]=[N+]=NCc1ccccc1C[C@]1(C(=O)O)N=C(c2ccc(OCCCO)cc2)O[C@H]1c1ccccc1CN=[N+]=[N-] | 0.378
48 | CC(C)NC(=O)[C@@H]1c2ccccc2C(=O)N(Cc2ccccc2)[C@H]1c1ccc(CO)cc1 | 0.512
49 | COCCOC(=O)N1C(=O)[C@@]2(c3cc(C#CCNC(N)=O)ccc31)[C@H](c1ccccc1OCCO)N1[C@H](c3ccccc3)[C@H](c3ccccc3)OC(=O)[C@H]1[C@@H]2C(N)=O | 0.189
50 | O=C1C2C=CC(C(O)c3ccc(B(O)O)cc3)N(Nc3ccccc3)C2C(=O)N1c1ccccc1 (centres undefined) | 1.44
51 | COC(=O)[C@@]1(Cc2ccc(F)cc2)[C@H]2c3cc(C(=O)N(C)C)n(CCc4ccccn4)c3C[C@H]2CN1C(=O)c1ccccc1 | 0.994
52 | Cc1ccc(S[C@]2(C(=O)NC3CC3)CC(=O)N(Cc3ccccc3)[C@@H]2c2ccc(CO)cc2)cc1 | -0.526
53 | O=C1C2C=CC(C(O)c3ccc(F)cc3)N(Nc3ccccc3)C2C(=O)N1c1ccccc1 (centres undefined) | 0.734
54 | Cc1cc(C)c(C(O)C2C=CC3C(=O)N(C)C(=O)C3N2Nc2ccccc2)c(C)c1 (centres undefined) | 0.471
55 | [N-]=[N+]=NCc1ccccc1C[C@]1(C(=O)NCCN2CCOCC2)N=C(c2ccc(OCCCO)cc2)O[C@H]1c1ccccc1N=[N+]=[N-] | 0.669
56 | O=C(OCCF)C1=CCC(c2cccc(Cl)c2)O1 (centres undefined) | 0.475
57 | [N-]=[N+]=NCc1ccccc1C[C@]1(C(=O)NCC(O)CO)N=C(c2ccc(OCCCO)cc2)O[C@H]1c1ccccc1N=[N+]=[N-] (some centres undefined) | 1.66
58 | COCC1=C2[C@@H](CCc3ccccc3)OB(O)C[C@@H]2[C@@H]2C(=O)N(Cc3ccccc3)C(=O)[C@@H]2C1 | -0.138
59 | [N-]=[N+]=Nc1ccccc1[C@H]1OC(c2ccc(OCCCO)cc2)=N[C@@]1(CCS(=O)(=O)c1ccccc1)C(=O)O | 0.042
